# Measurements as given in PubChem BioAssay (NCI).
# About 79,000 compounds went through this panel and 15% of them were active in at least one assay; those are over-represented in the sample as a whole. A number with no mark means an inactive call. Activity calls are given as the source filed them. No stated cut-off is given here; in the data, active means growth inhibition above about 70%; inactive means the rest.
# Test: NCI Yeast Anticancer Drug Screen. Data for the mlh1 rad18 strain (AID 175)
# Conditions: S. cerevisiae mlh1 rad18 strain growth inhibition; at 50.0 µM; stronger effect = higher value
# Method in brief: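 Test agents were incubated with a yeast strain of defined genotype (DNA damage repair defect). Inhibition of growth was derived by comparison with vehicle-exposed cultures.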
row,SMILES,growth inhibition
1,NNC(=S)NN/C=C(\C=Nc1ccccc1)[N+](=O)[O-],68.8%
2,CCCCCCCCCCCCCCCCCO,77.8% (active)
3,COc1cc(C(c2cc3c(cc2O)OCO3)N2CCOCC2)cc(OC)c1OC (stereo not given),19%
4,O=C1OCc2cccc3cccc1c23,62%
5,CSC(=S)NNC(C)c1nccc2ccccc12 (stereo not given),98.8% (active)
6,N#Cc1c(Cl)nc2ccccc2c1N=[N+]=[N-],58.2%
7,CC(C)(C)CC(C)(C)c1ccc(OCCSC(=N)N)cc1,99.2% (active)
8,COC1CCC(O)C(CO)O1 (stereo not given),99.5% (active)
9,CC(=O)N(C1=C(Cl)C(=O)c2ccccc2C1=O)c1ccc(Cl)cc1,96.7% (active)
10,Cc1nc(N2N=C(c3ccc(Cl)cc3)CCC2=O)sc1[N+](=O)[O-],65.2%
11,Cn1c2c(c3ccccc31)CCN1C[C@@H]3CCCC[C@H]3C[C@@H]21,30.1%
12,Cn1cc(NC(=O)Nc2cc(C(=O)Nc3cc(C(=O)Nc4ccc5cc(S(=O)(=O)O)cc(S(=O)(=O)O)c5c4)n(C)c3)n(C)c2)cc1C(=O)Nc1cc(C(=O)Nc2ccc3cc(S(=O)(=O)O)cc(S(=O)(=O)O)c3c2)n(C)c1,90.8% (active)
13,CC(=O)Oc1c(Cl)cc(Cl)cc1C(c1cc(Cl)cc(Cl)c1OC(C)=O)C(Cl)(Cl)Cl,95.5% (active)
14,CCCCCc1ccc2cc(C(=O)O)[nH]c2c1,98.2% (active)
15,C/C(=N/O)c1cc([N+](=O)[O-])c(O)cc1O,85.8% (active)
16,CCOC(=O)CNC(=O)Sc1ccc(C(C)(C)C)cc1C,26.7%
17,S=C(N/N=C1\C=Cc2ccccc2C1)N/N=C1\C=Cc2ccccc2C1,71% (active)
18,Cc1cccc(Nc2c3c(nc4ccccc24)CCCCC3)c1,93.2% (active)
19,Cc1ccc(NS(=O)(=O)c2ccc(C)cc2)cc1,47.1%
20,CCOC(=O)C(=CNC(=S)Nc1c(CC)cccc1C(C)(C)C)C(=O)OCC,86.8% (active)
21,COC1/C=C/OC2(C)Oc3c(C)c(OC(C)=O)c4c(c3C2=O)C(=O)C=C(NC(=O)/C(C)=C\C=C\C(C)C(O)C(C)C(O)C(C)C(OC(C)=O)C1C)C4=O (stereo not given),46.5%
22,O=C(O)c1ccc(/C=C2\COc3ccccc3C2=O)cc1,84.5% (active)
23,Cc1c2c(c(C)c3ccncc13)S(=O)(=O)c1ccccc1-2,79.9% (active)
24,Oc1c(Cl)cc(Cl)c2cccnc12,99% (active)
25,Cc1ccc(S(=O)(=O)Nc2ccc3c(c2)C(=O)c2ccccc2-3)cc1,84.9% (active)
